Pf growth 48h: P. falciparum growth inhibition at 48 hours (one generation). hit rate 5.9% among 310,000. Potency, µM (highest dose often 28.7 µM), for inactives: at the highest dose activity change, negative = inhibition, usual class: inhibitors. P. falciparum luciferase growth in erythrocytes, 48 h. AID 504832; note: % is set by controls: 0 for no effect and ±100 for the full control effect
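Cell-based growth assay: transgenic P. falciparum expressing firefly luciferase, cultured in red cells within RPMI 1640 containing 0.5% w/v Albumax, 24 mM bicarbonate and gentamycin. A drop in luciferase activity indicates inhibition.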
SARS PLpro yeast: inhibitors of SARS-CoV papain-like protease in yeast; hit rate 0.19% among 330,000; Potency, µM (top dose mostly 32.9 µM), for the others: top-dose activity, positive = growth rescue, actives largely listed as activators; S. cerevisiae expressing SARS-CoV PLpro, growth rescue; AID 485353; calls by dose curve; note: 0% is about no effect; nearly all actives have a fitted effect of over 55% in size
NS1 inh: blocks influenza NS1 protein function | Potency, µM (highest dose often 46.1 µM), inactives show at the highest dose activity, positive = more growth | hit rate 0.4% among 270,000; calls by dose curve; note: actives are rising curves; nearly all actives have a fitted effect of over 50% in size
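A cell-based growth assay was used: compounds that relieve NS1-induced slow growth of budding yeast raise OD600. Assay medium was yeast nitrogen base with ammonium sulphate and -URA supplement, pH 6.0, with 2% galactose.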
Pf growth 96h: inhibits malaria parasite growth, 96 h. P. falciparum luciferase reporter growth, 96 h. Potency, µM (titrated, usually from 28.7 µM), for the others: at the highest dose activity change, negative = inhibition, most hits filed as inhibitors. hit rate 6.9% among 320,000. AID 504834; note: % is set by controls: 0 for no effect and ±100 for the full control effect
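Compounds incubated with erythrocytes infected by luciferase-expressing P. falciparum (2% hematocrit, 0.05% parasitemia final) for 96 hours, 37 C in 5% CO2. Growth inhibition scored as decreased luciferase luminescence.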
HCV inh: HCV inhibition; Huh7.5.1 HCVcc-Cre infection, luciferase reporter, 44 h; hit rate 3.4% among 340,000; AID 651820; Potency, µM (highest dose often 41.8 µM), for inactives: top-dose activity change, negative = inhibition, usual class: inhibitors; note: % is set by controls: 0 for no effect and ±100 for the full control effect
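Reporter virus HCVcc-Cre (~0.5 moi) infects cells exposed to compound; seeding density 1,000 cells/well with 4 h settling beforehand. Luminescence, 15 sec read, taken 44 h post-infection following a 15 min RT substrate incubation.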
AMA1 RON2 block: AMA1-RON2 (P. falciparum) interaction inhibition. AlphaScreen AMA1-biotinylated RON2 peptide binding. Potency, µM (top dose mostly 58.2 µM), for inactives: top-dose activity change, negative = inhibition, usual class: inhibitors. hit rate 0.2% among 360,000. AID 720542;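 note: 0% = vehicle wells and -100% = peptide control; nearly all actives have a fitted effect of over 45% in size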
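AMA1 (3D7) with his tag at 25 nM final met compounds first, then biotinylated RON2 peptide at 25 nM; detection used donor plus acceptor beads, 10 µg/mL apiece, read by AlphaScreen after 30 min at room temperature.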
* marks the source's active call; other numbers are inactive results; ? = inconclusive; · = no result shown; ! = repeats disagree; [ ] = another dose, or the depositor's remark. In the library only some 12% were active in any assay of this set; here they are far more common. Unless noted, calls come from the whole dose curve; as a rule, active = well fitted curve in the direction sought with a large enough effect; inconclusive = small, poorly fitted or top-dose-only effect, or another doubt; inactive = no such curve, though single readings can be large; an effect the other way counts as inactive or inconclusive. Potency is the fitted concentration of half-maximal effect.

SMILES	Pf growth 48h	SARS PLpro yeast	NS1 inh	Pf growth 96h	HCV inh	AMA1 RON2 block
Cc1ccc(-c2cc(C(=O)NCc3cccnc3)no2)cc1	111.1%	26.2%	-6.0%	-0.7%	-8.0%	-1.7%
Cc1ccc(C(=O)N2N=C(c3ccc(Br)cc3)CC2c2ccccc2O)cc1 (configuration not stated)	?	0.7%	-7.7%	10.4µM*	?	-6.7%
O=C(O)c1cc([N+](=O)[O-])ccc1N1CCCCC1	16.9%	8.5%	3.4%	?	3.0%	-1.7%
CCOC(=O)C1=C(C)N=c2s/c(=C\c3ccncc3)c(=O)n2C1c1ccc2c(c1)OCO2 (configuration not stated)	4.15µM*	1.3%	-111.8%	-2.0%	?	-13.0%
CC(C)(CO)C(O)C(=O)NCCCO (configuration not stated)	4.3%	·	·	5.8%	1.8%	-7.4%
CC(C)(C)n1ncc2c(=O)n(CC(=O)c3ccccc3)cnc21	275.0%	-27.8%	-4.5%	2.08µM*	-15.8%	11.6%
CC(C)(C)CC(C)(C)c1ccc(OCCOCC[N+](C)(C)Cc2ccccc2)cc1	0.928µM*	·	·	0.465µM*	?	-2.4%
Cn1c(N)c(C(=O)COC(=O)/C=C/c2ccc(Cl)cc2)c(=O)n(C)c1=O	?	-3.9%	·	-22.6%	-29.6%	18.4%
COc1ccc(C(=O)NC2=NCCS2)cc1S(=O)(=O)N1CCCCC1C (configuration not stated)	?	2.5%	-3.1%	?	-7.3%	37.9%
CCN1CCc2c(sc(NC(=O)c3cc4ccccc4cc3OC)c2C(N)=O)C1	9.28µM*	-5.9%	-30.6%	?	8.91µM*	15.5%
CCOC(=O)N1CCN(Cc2ccccn2)CC1	0.6%	·	4.3%	-2.8%	0.3%	12.5%
CS(=O)(=O)N1CCc2cc(-c3csc(NC(=O)C(c4ccccc4)c4ccccc4)n3)ccc21	13.1µM*	-3.4%	14.0%	·	-22.3%	-4.1%
COc1cccc(N2CCN(CC(=O)Nc3ccccc3C(=O)NCCc3ccccc3)CC2)c1	?	-1.9%	·	?	?	-16.4%
Cc1nn(C(=O)c2ccc([N+](=O)[O-])cc2)c(C)c1Br	44.3%	-0.6%	1.5%	53.0%	-1.4%	-11.7%
COC(=O)c1ccc(C2Nc3ccc(/C(C)=N/NC(=O)C(OC)c4ccccc4)cc3C3C=CCC32)cc1 (configuration not stated)	?	2.0%	?	4.15µM*	-20.9%	-14.5%
CC(=O)N1c2ccccc2C(C)(c2ccccc2)CC1(C)C (configuration not stated)	9.28µM*	-36.4%	1.2%	·	-18.5%	-15.3%
CCN(C)c1ccc(/C=N\n2nnnc2N)cc1	197.3%	?	-7.9%	2.62µM*	-14.8%	6.3%
CC(C)CCNc1nc(N)c([N+](=O)[O-])c(N2CCCCCC2)n1	3.7µM*	-2.7%	-53.1%	2.08µM*	?	-17.0%
CCn1c(COc2ccccc2)nnc1SCC(=O)CC(=O)Nc1ccccc1OC	13.1µM*	2.6%	?	7.38µM*	-5.7%	6.7%
O=C(NCC1CCCO1)C1CCCN(S(=O)(=O)c2cc(Cl)ccc2Cl)C1 (configuration not stated)	-4.9%	-4.4%	-0.9%	-8.1%	?	-3.9%
CCS(=O)(=O)c1nc(S(=O)(=O)c2ccc(Cl)cc2)c(NCCCN2CCOCC2)s1	-17.3%	-3.4%	-17.5%	11.7µM*	-9.9%	-5.1%
Cc1ccc(N2C(=O)C(Cl)=C(N3CCN(C)CC3)C2=O)c(C)c1	?	-1.1%	8.6%	2.62µM*	14.2%	-3.6%
COC(=O)c1ccc(CSc2ncnc3c2sc2nc(N4CCOCC4)c4c(c23)CCCC4)o1	·	·	·	·	-19.9%	-3.5%
COc1ccccc1N1CCN(C(=O)c2ccc(N(C)S(=O)(=O)c3ccccc3)cc2)CC1	?	-0.4%	-27.4%	-18.8%	?	-3.0%
CCc1c(C)nc2c(C#N)c(C)[nH]n2c1=O	27.6%	-20.9%	4.8%	5.22µM*	14.7%	-10.5%
Cn1nccc1C(=O)Nc1cc(Cl)ccc1Cl	·	·	·	·	3.9%	1.6%
CCC(NC(=O)c1ccccc1NC(=O)c1ccccc1)C(=O)NNC(=O)c1cccnc1 (configuration not stated)	26.4%	0.7%	-1.9%	12.1%	-10.1%	78.0%
CC(C)c1ccccc1NC(=O)COC(=O)c1cccnc1	-9.5%	1.8%	-6.9%	13.1µM*	9.4%	-0.3%

Screening results: PubChem BioAssay, National Center for Advancing Translational Sciences (NCATS)
